# From PubChem BioAssay (NCATS)
# Inconclusive results are not listed. A call without a number means that no potency is given here. Values without a mark were called inactive. The source made the active and inactive calls. Calls follow the shape of the dose curve; as a rule, active = well fitted curve in the direction sought with a large enough effect; inconclusive = small, poorly fitted or top-dose-only effect, or another doubt; inactive = no such curve, though single readings can be large; an effect the other way counts as inactive or inconclusive. Where a SMILES comes first, the peptide text is derived from it.
# Key:
# [1] = P-glycoprotein substrates identified in KB-3-1 adenocarcinoma cell line, qHTS therapeutic library screen (AID 1346986); conditions: KB-3-1 parental cells viability, CellTiter-Glo, 72 h; series mostly up to 44.5 µM; also: nearly all actives have a fitted effect of over 60% in size
# How it was run: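 KB-3-1 parental and colchicine-selected P-gp-overexpressing KB-8-5-11 cells (colchicine omitted during assay), 500 cells/well, dosed in dose-response for 72 h at 37 °C; CellTiter-Glo luminescence. Cytotoxic: curve class -1.1 to -2.4, max response >50%, AC50 < 10 uM.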
# [2] = P-glycoprotein substrates identified in KB-8-5-11 adenocarcinoma cell line, qHTS therapeutic library screen (AID 1346987); conditions: KB-8-5-11 (P-gp overexpressing) viability, CellTiter-Glo, 72 h; series mostly up to 44.5 µM; also: nearly all actives have a fitted effect of over 65% in size
# How it was run: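 KB-8-5-11, a colchicine-selected P-gp-overexpressing KB-3-1 subline, was grown without colchicine for the assay. Cells were seeded at 500 cells/well, dosed in concentration-response and incubated 72 h at 37 degree C, 5% CO2. Viability was read by CellTiter-Glo luminescence.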
structure (smiles),measurement,setting,value
CC1(C)C[C@H](O)C[C@@]2(C)[C@H]1[C@H](O)C=C1COC(=O)[C@@]12O,Potency,[1],inactive
same,Potency,[2],inactive
CC1(C)CC[C@]2(C(=O)O[C@@H]3O[C@H](CO)[C@@H](O)[C@H](O)[C@H]3O)CC[C@]3(C)C(=CCC4[C@@]5(C)C[C@@H](O)[C@H](O)[C@@](C)(CO)C5[C@H](O)C[C@]43C)C2[C@@H]1O (stereo not given in full),Potency,[1],inactive
same,Potency,[2],inactive
NC[C@H]1CCC[C@@H](CNC(=O)[C@@H](Cc2c[nH]c3ccccc23)NC(=O)N2CCC3(C=Cc4ccccc43)CC2)C1,Potency,[1],inactive
same,Potency,[2],inactive
CC(C)(O)C1CC=C(C(=O)OC[C@H]2O[C@@H](Oc3cc(C(=O)O)cc(O)c3O)[C@H](O)[C@@H](O)[C@@H]2O)CC1 (stereo not given in full),Potency,[1],inactive
same,Potency,[2],inactive
COC(=O)C1=CO[C@@H](O[C@@H]2O[C@H](CO)[C@@H](O)[C@H](O)[C@H]2O)[C@@H]2[C@@H](C)[C@@H](O)C(O)[C@H]12 (stereo not given in full),Potency,[1],inactive
same,Potency,[2],inactive
C/C=C(\C)C(=O)O[C@H]1C=CC(=O)O[C@H]1/C=C/[C@H](O)[C@@H](C)O,Potency,[1],inactive
same,Potency,[2],inactive
C=C(C(=O)OC)[C@]12O[C@@](C)(CC[C@@]3(O)/C(=C\C)C(=O)O[C@]3(C)C[C@@H]1OC(=O)C(CO)CN1CCCC1C(=O)O)CC2=O (stereo not given in full),Potency,[1],inactive
same,Potency,[2],inactive
CC1(C)CC2C(O)C3=C(CC(C)(O)C2C1)C(=O)OC3 (stereo not given),Potency,[1],inactive
same,Potency,[2],inactive
COC(=O)C1=COC(O[C@@H]2O[C@H](CO)[C@@H](O)[C@H](O)[C@H]2O)/C(=C\COC(=O)/C=C/c2ccccc2)C1CC(=O)OCCc1ccc(O)cc1 (stereo not given in full),Potency,[1],inactive
same,Potency,[2],inactive
CC1=CC[C@@]2(C)CC[C@@](O)(C(C)C)[C@@H]2[C@@H](O)C1,Potency,[1],inactive
same,Potency,[2],inactive
O=C(c1ccc(Cl)c([N+](=O)[O-])c1)N1CCN(c2ccccc2F)CC1,Potency,[1],inactive
same,Potency,[2],inactive
C=C1CCC2C(C)(C(=O)OC)CCCC2(C)C1CCC1=CCOC1=O (stereo not given),Potency,[1],inactive
same,Potency,[2],inactive
Cc1ccc(-n2nc(C(C)(C)C)cc2NC(=O)Nc2cc(COc3cccnc3)[nH]n2)cc1,Potency,[1],inactive
same,Potency,[2],inactive
C[C@]1(C2CCCC2)Cc2cc(OCC(=O)O)c(Cl)c(Cl)c2C1=O,Potency,[1],inactive
same,Potency,[2],inactive
COC(=O)C1=COC(OC2OC(CO)C(O)C(O)C2O)C2C(C)CC(=O)C12O (stereo not given),Potency,[1],inactive
same,Potency,[2],inactive
COc1ccnc2[nH]cc(C(=O)C(=O)N3CCN(C(=O)c4ccccc4)CC3C)c12 (stereo not given),Potency,[1],inactive
same,Potency,[2],inactive
CC/C=C/C=C/C1(C)OC(CC(CO)OC)=CC1=O (stereo not given),Potency,[1],inactive
same,Potency,[2],inactive
COc1cccc(Cn2ncc3c4sc(S(C)=O)cc4n(C)c3c2=O)c1 (stereo not given),Potency,[1],inactive
same,Potency,[2],inactive
CC1OC(OC2C(OC3C(O[C@H]4CC[C@@]5(C)C(CC[C@]6(C)C5C(=O)CC5=C7CC(C)(C)CC(O)[C@]7(C)CC[C@]56C)C4(C)C)OC(C(=O)O)C(O)C3O)OCC(O)C2O)C(O)C(O)C1O (stereo not given in full),outcome,[1],inactive [at 9.29 µM]
same,outcome,[2],inactive [at 9.29 µM]
CC(C)=CCC/C(C)=C/CO[C@@H]1O[C@H](CO[C@@H]2OC[C@](O)(CO)[C@H]2O)[C@@H](O)[C@H](O)[C@H]1O,Potency,[1],inactive
same,Potency,[2],inactive
C[C@H]1CC(=O)C2=C(C1)C(O)C(O)[C@@]1(O)[C@H]2C(=O)c2cccc(O)c2[C@@H]1O (stereo not given in full),Potency,[1],inactive
same,Potency,[2],inactive
COc1cc(CCCO)ccc1O[C@@H]1O[C@H](CO)[C@@H](O)[C@H](O)[C@H]1O,Potency,[1],inactive
same,Potency,[2],inactive
O=C(O)c1ccc(NC(=O)[C@H](CC2CCCC2)n2cnc(C(F)(F)F)c2)nc1,Potency,[1],inactive
same,Potency,[2],inactive
COc1cnc(-n2cnc(C)n2)c2[nH]cc(C(=O)C(=O)N3CCN(C(=O)c4ccccc4)CC3)c12,Potency,[1],inactive
same,Potency,[2],inactive
N#Cc1ccc(C2CCCc3cncn32)cc1 (stereo not given),Potency,[1],inactive
same,Potency,[2],inactive
CC(=O)OC[C@@]12C(=O)C[C@@H](C)[C@]3(C[C@@H](c4ccoc4)OC3=O)[C@H]1CC[C@H](OC(C)=O)[C@]21CO1,Potency,[1],inactive
same,Potency,[2],inactive
COC(=O)c1ccc(OC)cc1O[C@@H]1O[C@H](CO[C@@H]2OC[C@@H](O)[C@H](O)[C@H]2O)[C@@H](O)[C@H](O)[C@H]1O,Potency,[1],inactive
same,Potency,[2],inactive
O=C(NCCN1CCCC1)c1cc(-c2ccc(CN3CCOCC3)cc2)nc2ccc(F)cc12,Potency,[1],inactive
same,Potency,[2],inactive
CC1CC(O)/C=C/C(O)/C=C\C(=O)O1 (stereo not given),Potency,[1],inactive
same,Potency,[2],inactive
O=C1C(Cl)=C(N2CCOCC2)C(=O)N1c1ccc(Cl)c(Cl)c1,Potency,[1],inactive
same,Potency,[2],inactive
CC1=CC(=O)C2C(C)(C)CCC[C@]2(C)[C@H]1CC[C@H](C)CC(=O)O (stereo not given in full),Potency,[1],inactive
same,Potency,[2],inactive
Cc1c(-c2ccc3c(c2)OCO3)oc2ccc(C(O)C(C)O)cc12 (stereo not given),Potency,[1],inactive
same,Potency,[2],inactive
COc1cc(C2Oc3c(OC)cc(CCCO)cc3C2CO)ccc1O (stereo not given),Potency,[1],inactive
same,Potency,[2],inactive
CC(CC(C)O[C@@H]1O[C@H](CO)[C@@H](O)[C@H](O)[C@H]1O)OC(=O)/C=C/c1ccc(O)cc1 (stereo not given in full),Potency,[1],inactive
same,Potency,[2],inactive
COc1ccc2c(c1)N1C(=O)C[C@@]34C=CC[N@+]5([O-])CC[C@H]2[C@H](CC3)[C@@]145,Potency,[1],inactive
same,Potency,[2],inactive
COc1ccc(-c2ccn(CC[C@](C)(C(=O)NO)S(C)(=O)=O)c(=O)c2)c(F)c1,Potency,[1],inactive
same,Potency,[2],inactive
C=CC1(C)CC2CCC3C(C)(C(=O)O)CCCC3(C)C2=CC1=O (stereo not given),Potency,[1],inactive
same,Potency,[2],inactive
CC(C)(O)C1OC1C1=CC(=O)C2(C)OC2C1O (stereo not given),Potency,[1],inactive
same,Potency,[2],inactive
CC1CCC2(C(=O)OC3OC(CO)C(O)C(O)C3O)CCC3(C)C(=CCC4C5(C)CCC(O)C(C)(CO)C5CCC43C)C2C1(C)O (stereo not given),Potency,[1],inactive
same,Potency,[2],inactive
O=C(Nc1ccn(Cc2c(F)cccc2C(F)(F)F)n1)c1c(F)cccc1F,outcome,[1],inactive [at 9.29 µM]
same,"activity change, negative = cytotoxicity",[2],7.74% [at 9.29 µM]
COc1ccc(/C=C/C(N)=O)cc1OC,Potency,[1],inactive
same,Potency,[2],inactive
COc1cc(/C=C/C(=O)OC[C@H]2O[C@@H](OC3CC(C)=C(C(=O)O)C(C)(C)C3)[C@H](O)[C@@H](O)[C@@H]2O)cc(OC)c1O (stereo not given in full),Potency,[1],inactive
same,Potency,[2],inactive
O=C(O)C(Cc1ccccc1)NC(=O)C1CCCN1 (stereo not drawn) (H-Pro-Phe-OH; configuration not given here),Potency,[1],inactive
same,Potency,[2],inactive
CC1CC(=O)[C@]2(O)C(C(=O)OCCc3ccc(O)cc3)=CO[C@@H](O[C@@H]3O[C@H](CO)[C@@H](O)[C@H](O)[C@H]3O)[C@H]12 (stereo not given in full),Potency,[1],inactive
same,Potency,[2],inactive
C=C1[C@H](OC(C)=O)[C@H]2[C@@H](OC(=O)c3ccccc3)[C@@H](C)C[C@]2(O)[C@@H](OC(C)=O)[C@H](C)/C=C/C(C)(C)C(=O)[C@H](OC(C)=O)[C@H]1OC(C)=O,Potency,[1],inactive
same,Potency,[2],inactive
COC(=O)c1c(CC=C(C)C)c(OC2OC(CO)C(O)C(O)C2O)c2ccccc2c1OC1OC(CO)C(O)C(O)C1O (stereo not given),Potency,[1],inactive
same,Potency,[2],inactive
C/C=C(\C)C(=O)OCC1OC(OC2OC(CO)C(O)C(O)C2O)C(O)C(O)C1O (stereo not given),Potency,[1],inactive
same,Potency,[2],inactive
CC12CC(O)C(O)C=C1c1cc(O)cc(O)c1C(=O)O2 (stereo not given),Potency,[1],inactive
same,Potency,[2],inactive
C=C(C)[C@@H]1CC[C@]2(C)CC[C@]3(C)C(CCC4[C@@]5(C)CC[C@H](O)C(C)(C)C5CC[C@]43C)C12 (stereo not given in full),Potency,[1],inactive
same,Potency,[2],inactive
Cc1ccc(C)c(S(=O)(=O)n2cnc3ccccc32)c1,Potency,[1],inactive
same,Potency,[2],inactive
C/C=C/C=C/C=C/C(=O)N(C)C(C(=O)NC(C)C(=O)N1CCCC1C(N)=O)C(C)C (stereo not given),Potency,[1],inactive
same,Potency,[2],inactive
CC/C=C\[C@H](O)[C@H](O)C1=C(C)C(=O)[C@]2(O1)C(=O)N[C@@](O)(C(=O)c1ccccc1)[C@@H]2O,Potency,[1],inactive
same,Potency,[2],inactive
C[C@H](/C=C/[C@@]1(O)[C@H](C)CC(=O)CC1(C)C)O[C@@H]1O[C@H](CO[C@@H]2OC[C@@H](O)[C@H](O)[C@H]2O)[C@@H](O)[C@H](O)[C@H]1O,Potency,[1],inactive
same,Potency,[2],inactive
Cc1ncc([N+](=O)[O-])n1C[C@H](O)CN1CCOCC1,Potency,[1],inactive
same,Potency,[2],inactive
COc1ccc(-n2[nH]c3c(cnc4ccccc43)c2=O)cc1,Potency,[1],inactive
same,Potency,[2],inactive
C[C@@H]1O[C@@H](O[C@@H]2[C@@H](O)[C@H](O[C@@H]3[C@@H](O)[C@@H](O)[C@H](O[C@H]4[C@H](OC(=O)[C@]56CCC(C)(C)C[C@H]5C5=CCC7[C@@]8(C)C[C@H](O)[C@H](O[C@@H]9O[C@H](C(=O)O)[C@@H](O)[C@H](O)[C@H]9O)[C@@](C)(CO)C8[C@H](O)C[C@@]7(C)[C@]5(C)C[C@H]6O)O[C@@H](CO)[C@@H]4O)O[C@H]3C)OC[C@H]2O)[C@H](O)[C@H](O)[C@H]1O (stereo not given in full),outcome,[1],inactive [at 9.29 µM]
same,"activity change, negative = cytotoxicity",[2],8.82% [at 9.29 µM]
O=C(C[C@@H]1C(C(=O)O)=CO[C@@H](O[C@@H]2O[C@H](CO)[C@@H](O)[C@H](O)[C@H]2O)/C1=C\CO)OCCc1ccc(O)cc1,Potency,[1],inactive
same,Potency,[2],inactive
Nc1nc2c(nc(Sc3ccc(Cl)cc3)n2[C@@H]2O[C@@H]3COP(=O)(O)O[C@H]3[C@H]2O)c(=O)[nH]1,Potency,[1],inactive
same,Potency,[2],inactive
CCCC/C=C\CCCCCc1cc(=O)c2ccccc2n1C,Potency,[1],inactive
same,Potency,[2],inactive
N#CN1CCC[C@@H](n2nc(-c3ccc(Oc4ccc(F)cc4F)cc3)c(C(N)=O)c2N)C1,Potency,[1],inactive
same,Potency,[2],inactive
O=C(N[C@H](Cc1ccccc1)C(=O)O)c1sc2cc(F)ccc2c1Cl,Potency,[1],inactive
same,Potency,[2],inactive
O=C(NCC(=O)N1CCCC1)Nc1ccc2ccccc2c1,Potency,[1],inactive
same,Potency,[2],inactive
O=C(OCC1=CC(Cl)C(O)C(OC(=O)c2ccccc2)C1O)c1ccccc1 (stereo not given),Potency,[1],inactive
same,Potency,[2],inactive
CC1=CC(=O)CC(C)(C)[C@@]1(O)/C=C/C(C)O[C@@H]1O[C@H](CO)[C@@H](O)[C@H](O)[C@H]1O (stereo not given in full),Potency,[1],inactive
same,Potency,[2],inactive
COCc1c(O)c(C(=O)O)c(C)c2c1OC(=O)c1c(C)cc(O)c(CO)c1O2,Potency,[1],inactive
same,Potency,[2],inactive
